This is an account of results in paper PMC5515408, “Sequence-specific DNA binding by MYC/MAX to low-affinity non-E-box motifs”.

In all, about 5,000 sequences were measured (“log2 normalized fluorescence”: median about 0.089, highest 2% from about 0.81 on). This excerpt belongs to a sample that is enriched for the highest values.

Sequence of MYC (p64);MAX (p21), in MYC:MAX (P01106 16-454, chain 1 of 2): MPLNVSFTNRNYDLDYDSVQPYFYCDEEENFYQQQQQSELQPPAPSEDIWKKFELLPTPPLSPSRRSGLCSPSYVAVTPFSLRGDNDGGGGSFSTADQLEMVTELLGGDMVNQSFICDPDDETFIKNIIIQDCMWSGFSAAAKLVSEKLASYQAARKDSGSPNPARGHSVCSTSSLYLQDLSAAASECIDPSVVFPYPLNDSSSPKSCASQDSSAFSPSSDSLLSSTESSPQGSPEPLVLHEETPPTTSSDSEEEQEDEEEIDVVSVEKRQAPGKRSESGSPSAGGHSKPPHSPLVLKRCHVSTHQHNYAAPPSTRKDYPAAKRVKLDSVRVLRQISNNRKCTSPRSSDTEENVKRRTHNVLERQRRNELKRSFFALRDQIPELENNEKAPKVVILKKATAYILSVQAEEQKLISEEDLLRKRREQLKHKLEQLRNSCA
Sequence of MYC (p64);MAX (p21), in MYC:MAX (P61244 other isoform, or with tags, fused parts or gaps |, chain 2 of 2): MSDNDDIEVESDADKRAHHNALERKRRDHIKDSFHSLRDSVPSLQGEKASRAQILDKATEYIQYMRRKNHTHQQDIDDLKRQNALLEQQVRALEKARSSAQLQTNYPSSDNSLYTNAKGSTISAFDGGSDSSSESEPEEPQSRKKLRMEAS

The target of this experiment is MYC (p64);MAX (p21), in MYC:MAX (human;human, UniProt P01106-1;P61244-2 1-439;1-151, |). As to the kind of experiment: protein-binding microarray (anti-MAX antibody); PBM: 15 mM Tris-HCl pH 7.5, 100 mM KCl, 0.075% NP40, 7.5 mM beta-mercaptoethanol, 375 ng/ul BSA, 8 ng/ul poly(dA-dT):(dA-dT), 550 ng complex, 60 min, room tempe; high values mean tight binding. As to conditions: protein: recombinant;recombinant; tags: 6xHis;6xHis; copies: 1;1; label: 3' end of printed strand (linker) attached to glass slide; dsDNA, one strand shown. Summed up:
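Recombinant His-tagged human MYC:MAX or MAX:MAX dimers (550 ng, expressed in E. coli) were incubated for 60 min at room temperature in Tris-KCl buffer, pH 7.5, with NP40, BSA and poly(dA-dT) competitor. The custom Agilent glass array held ~5000 unique 12-nt sequences, each spotted in triplicate and made double-stranded by primer extension. Bound protein was detected with anti-MAX and secondary antibodies and scanned at 543 nm. Binding is reported as log2 normalized fluorescence.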
Consider “CCGGCTGACGCTTTGTATTAATAGCTAAGATTACTATATCGACG”, for which the binding signal is 0.148 log2 normalized fluorescence.
In the case of “CCGGCTGAGCAACTGTATTAATAGCTAAGATTACTATATCGACG” it was 0.128 log2 normalized fluorescence; in that of “CCGGCTATAACGTGGTATTAATAGCTAAGATTACTATATCGACG”, 0.627 log2 normalized fluorescence.
On to “CCGGCTGAAACCGCGTATTAATAGCTAAGATTACTATATCGACG”, for which the binding signal is 0.25 log2 normalized fluorescence.
Take “CCGGCTGAACGGTTGTATTAATAGCTAAGATTACTATATCGACG”: the binding signal is 0.123 log2 normalized fluorescence.
Under “CCGGCCGTCACGTGGTATTAATAGCTAAGATTACTATATCGACG” stands 0.809 log2 normalized fluorescence.
In the case of “CCGGCAGAGAACGATGTTTAATAGCTAAGATTACTATATCGACG” it was 0.248 log2 normalized fluorescence; in that of “CCGGCTGACACGTGGGGTTAATAGCTAAGATTACTATATCGACG”, 1 log2 normalized fluorescence.
Under “CCGGCGGACACGTGCTATTAATAGCTAAGATTACTATATCGACG” stands 0.839 log2 normalized fluorescence; under “CCGGCTGACACGTGAGATTAATAGCTAAGATTACTATATCGACG”, 0.826 log2 normalized fluorescence.
“CCGGCTGAGTGATCGTATTAATAGCTAAGATTACTATATCGACG”: the binding signal was 0.194 log2 normalized fluorescence.
Under “CCGGCAGACAAGTGCTATTAATAGCTAAGATTACTATATCGACG” stands 0.353 log2 normalized fluorescence; under “CCGGCTGAATACCTGTATTAATAGCTAAGATTACTATATCGACG”, 0.159 log2 normalized fluorescence; under “CCGGCTGACACGTGATTTTAATAGCTAAGATTACTATATCGACG”, 0.626 log2 normalized fluorescence.
In the case of “CCGGCTGACTCGTGGCATTAATAGCTAAGATTACTATATCGACG” it was 0.584 log2 normalized fluorescence; in that of “CCGGCTGATGGTCCGTATTAATAGCTAAGATTACTATATCGACG”, 0.278 log2 normalized fluorescence; in that of “CCGGCTGACACGTGCCGTTAATAGCTAAGATTACTATATCGACG”, 0.783 log2 normalized fluorescence.
For the sequence “CCGGCTGACACGTGACCTTAATAGCTAAGATTACTATATCGACG”, the binding signal was 0.633 log2 normalized fluorescence.
In the case of “CCGGCAGACACGAGGTTTTAATAGCTAAGATTACTATATCGACG” it was 0.64 log2 normalized fluorescence; in that of “CCGGCTGATCCCGCGTATTAATAGCTAAGATTACTATATCGACG”, 0.218 log2 normalized fluorescence.
Under “CCGGCTGACACGATATATTAATAGCTAAGATTACTATATCGACG” stands 0.408 log2 normalized fluorescence; under “CCGGCTGAAGGGTGGTATTAATAGCTAAGATTACTATATCGACG”, 0.18 log2 normalized fluorescence; under “CCGGCTGAAAGGTCGTATTAATAGCTAAGATTACTATATCGACG”, 0.0812 log2 normalized fluorescence.
In the case of “CCGGCTGAACAAGTGTATTAATAGCTAAGATTACTATATCGACG” it was 0.224 log2 normalized fluorescence; in that of “CCGGCTGATTTAATGTATTAATAGCTAAGATTACTATATCGACG”, 0.0643 log2 normalized fluorescence.
Take “CCGGCTGAAAGGCCGTATTAATAGCTAAGATTACTATATCGACG”: the binding signal is 0.17 log2 normalized fluorescence.
In the case of “CCGGCAGACACGCGATATTAATAGCTAAGATTACTATATCGACG” it was 0.437 log2 normalized fluorescence; in that of “CCGGCTGAGCATATGTATTAATAGCTAAGATTACTATATCGACG”, 0.395 log2 normalized fluorescence.
In the case of “CCGGCCCTCACGTGGTATTAATAGCTAAGATTACTATATCGACG” it was 0.828 log2 normalized fluorescence.
As to “CCGGCTCCAACGTGGTATTAATAGCTAAGATTACTATATCGACG”, the binding signal is 0.579 log2 normalized fluorescence.
Under “CCGGCTTACATGTGGTATTAATAGCTAAGATTACTATATCGACG” stands 0.625 log2 normalized fluorescence.
Consider “CCGGCCCACACGTGGTGTTAATAGCTAAGATTACTATATCGACG”, for which the binding signal is 0.705 log2 normalized fluorescence.
In the case of “CCGGCTGAACACACGTATTAATAGCTAAGATTACTATATCGACG” it was 0.419 log2 normalized fluorescence; in that of “CCGGCAAATACGTGGTATTAATAGCTAAGATTACTATATCGACG”, 0.556 log2 normalized fluorescence; in that of “CCGGCTTACACGTGCTATTAATAGCTAAGATTACTATATCGACG”, 1.02 log2 normalized fluorescence.
In the case of “CCGGCTGACACGTGCGCTTAATAGCTAAGATTACTATATCGACG” it was 0.633 log2 normalized fluorescence; in that of “CCGGCTGACACGAGATATTAATAGCTAAGATTACTATATCGACG”, 0.491 log2 normalized fluorescence.
In the case of “CCGGCTGCCACGTGGTATTAATAGCTAAGATTACTATATCGACG” it was 0.82 log2 normalized fluorescence.
